# The campaign covered roughly 310,000 compounds. About 14,000 (4.5%) showed an effect of 50% or more. Effects have a minus sign here. This is one part of a sample in which strong results are shown more often than they occur.
# Molecular target: human ether-à-go-go-related gene (hERG) potassium channel (human, UniProt Q12809)
# Assay: primary screen, population patch clamp on CHO cells stably expressing hERG; higher = less effect of the substance
# 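Further: peak tail current of the secondary pulse compared with the same well before compound.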
# Sequence of human ether-à-go-go-related gene (hERG) potassium channel (Q12809 whole entry, looked up): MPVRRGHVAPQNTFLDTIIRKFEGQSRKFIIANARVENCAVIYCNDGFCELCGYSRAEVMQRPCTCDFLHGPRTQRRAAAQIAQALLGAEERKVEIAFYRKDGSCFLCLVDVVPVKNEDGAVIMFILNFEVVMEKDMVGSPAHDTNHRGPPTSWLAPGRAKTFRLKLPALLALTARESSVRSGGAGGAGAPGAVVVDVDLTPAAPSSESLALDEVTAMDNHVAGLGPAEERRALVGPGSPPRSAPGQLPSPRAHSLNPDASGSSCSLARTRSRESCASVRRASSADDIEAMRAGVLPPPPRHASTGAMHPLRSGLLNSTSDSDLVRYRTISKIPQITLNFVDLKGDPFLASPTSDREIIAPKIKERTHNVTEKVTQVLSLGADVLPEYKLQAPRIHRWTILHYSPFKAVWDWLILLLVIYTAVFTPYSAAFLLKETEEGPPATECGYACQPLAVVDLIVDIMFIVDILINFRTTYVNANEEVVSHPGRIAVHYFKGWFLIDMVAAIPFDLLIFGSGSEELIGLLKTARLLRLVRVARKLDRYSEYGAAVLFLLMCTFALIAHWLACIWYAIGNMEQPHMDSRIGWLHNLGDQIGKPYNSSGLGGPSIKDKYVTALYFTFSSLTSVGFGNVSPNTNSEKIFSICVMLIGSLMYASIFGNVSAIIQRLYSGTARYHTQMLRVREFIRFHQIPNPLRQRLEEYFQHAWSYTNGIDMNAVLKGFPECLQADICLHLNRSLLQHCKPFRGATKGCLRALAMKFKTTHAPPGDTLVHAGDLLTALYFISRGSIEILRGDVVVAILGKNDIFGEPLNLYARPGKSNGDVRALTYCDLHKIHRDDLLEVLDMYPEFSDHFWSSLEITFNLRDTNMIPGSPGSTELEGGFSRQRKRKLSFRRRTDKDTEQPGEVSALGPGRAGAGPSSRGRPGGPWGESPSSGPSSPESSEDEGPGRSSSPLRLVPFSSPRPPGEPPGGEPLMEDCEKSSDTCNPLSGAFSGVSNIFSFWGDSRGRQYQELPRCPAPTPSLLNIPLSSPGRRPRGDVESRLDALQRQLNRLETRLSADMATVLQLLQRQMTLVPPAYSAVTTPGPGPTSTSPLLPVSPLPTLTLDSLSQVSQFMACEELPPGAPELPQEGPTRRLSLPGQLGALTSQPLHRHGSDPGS
row,SMILES,"hERG current change (%, negative = inhibition) at 10uM"
1,COc1ccc([C@@H]2CC=C(C(=O)O)[C@H](c3ccc(F)cc3)N2S(=O)(=O)c2ccc(C)cc2)cc1OC,10.5%
2,O=C(Nc1ccc(Cl)cc1C(F)(F)F)c1ccccc1,8.81%
3,COc1ccc(S(=O)(=O)N2CCCN(CCC(=O)Nc3cccc(C(F)(F)F)c3)CC2)cc1,-69.6%
4,Cc1ccc(C(=O)N/N=C\c2ccc(-c3ccc(Cl)c(Cl)c3)o2)cn1,-44.9%
5,CC(NC(=S)NCCc1ccccc1)C(c1cccs1)N1CCN(C)CC1 (stereo not shown),-35.7%
6,O=c1c2cc(NC(=S)N3CCC(N4CCCCC4)CC3)ccc2nc2n1CCCCC2,-3.94%
7,O=C(C1CCN(CC2CC=CCC2)CC1)N(CCc1ccccc1)Cc1ccccc1 (stereo not shown),-72%
8,COc1ccccc1NC(=O)c1ccccc1NC(=O)c1cc(Cl)ccc1NC(=O)c1ccco1,2.97%
9,CCCNc1c(NS(=O)(=O)c2ccc3c(c2)CCCC3)c(=O)oc2ccccc12,8.8%
10,COc1ccc(F)cc1CN1CCN(CC(=O)Nc2ccccc2C(=O)NC2CC2)CC1,-87.6%
11,Cc1nc2c(c(=O)c3ccccc3n2C)c(=O)n1C1CCCCCC1,-0.582%
12,Cc1cccn2cc(-c3cccc(S(=O)(=O)N4CCOCC4)c3)nc12,0.676%
13,O=C(Nc1cccc([N+](=O)[O-])c1)c1ccccc1,7.97%
14,O=C1c2ccccc2N2C(=O)c3ccccc3C2N1Cc1ccccc1 (stereo not shown),-57.9%
15,CCOC(=O)c1cc(-c2ccccc2)n(CCC(=O)NC(C)CC)c1C (stereo not shown),-12.5%
16,CC(=O)Nc1ccc(N2C(=O)CSC2c2cccc([N+](=O)[O-])c2)cc1 (stereo not shown),15.6%
17,O=C1C(Cl)=C(Nc2ccccc2O)C(=O)N1c1ccccc1,0.891%
18,COc1ccc(-c2nnc3sc(C4CCCCC4)nn23)cc1OC,-51.1%
19,CCN(CC)S(=O)(=O)c1ccc(Cl)c(NC(=O)COC(=O)c2ccc(O)cc2)c1,-21.4%
20,CCOCCCNC(=O)c1cc(-c2cccnc2)nc2ccc(S(=O)(=O)N3CCC(C)CC3)cc12,12.9%
21,Cc1ccsc1C(=O)NNC(=O)COc1ccccc1Cl,16.9%
22,COc1ccc(OC)c(CN2CCN(C(=O)CNC(=O)c3ccc(C(C)(C)C)cc3)CC2)c1,-53.9%

row,SMILES,"hERG current change (%, negative = inhibition) at 10uM"
1,COc1ccc(N(CC(=O)NCc2cccnc2)S(=O)(=O)c2ccccc2)c(OC)c1,-8.52%
2,OCC(O)C1OC(Nc2ccc(Br)cc2)C(O)C1O (stereo not shown),16.7%
3,Cc1ccc(CNC(=O)C2CCCN(c3ncnc4c3nc3n4CCCCC3)C2)cc1 (stereo not shown),-49%
4,Cc1c(CCOC(=O)c2ccccc2)sc[n+]1CC(=O)c1ccc(Br)cc1.[Br-],-77%
5,O=[N+]([O-])c1cc(CS(=O)(=O)Oc2ccc(Cl)cc2)c(O)c([N+](=O)[O-])c1,15.1%
6,Cc1c(N=C/C=C2/N(C)c3ccccc3C2(C)C)c(=O)n(-c2ccccc2)n1C,-38.1%
7,CCOc1ccccc1NC(=O)CN1CCC(C(=O)c2ccc(F)cc2)CC1,-20.9%
8,O=C1CC(c2ccccc2Cl)CC(O)=C1C=Nc1ccccc1 (stereo not shown),0.512%
9,O=C(Cn1c(=O)[nH]c2ccccc2c1=O)N1CCN(c2cccc(Cl)c2)CC1,15.7%
10,CCOC(=O)Cn1c2c(c(=N)c3c1CCC3)CCCC2.Cl,18.5%
11,COc1cc(NC(=O)c2ccc(-c3ccc(Br)cc3)o2)ccc1NC(=O)C(C)C,-26.1%
12,CC(C)(C)OC(=O)NCCc1nnc(SCC(=O)Nc2cccc(Cl)c2)o1,6.91%
13,CC(OC(=O)/C=C/c1ccco1)C(=O)NC1CCCCC1C (stereo not shown),-3.2%
14,Cc1c(CC(=O)N2CCN(C(=O)C3COc4ccccc4O3)CC2)c(=O)oc2cc(O)cc(O)c12 (stereo not shown),24.8%
15,Cn1c2c(c(=O)n1-c1ccccc1)CSCC2,16.5%
16,CCOC(=O)N1CCC(N2CCN(Cc3ccccc3)C(CCO)C2)CC1 (stereo not shown),-9.9%
17,Cc1c(C(=O)NCCN2CCOCC2)oc2ccc(Br)cc12,-15%
18,COc1ccc(/C=N/Nc2ncc(C(F)(F)F)cc2Cl)cc1OC,3%
19,COc1ccccc1/C=C/C(=O)N1CCC(c2ccccc2)C1 (stereo not shown),-4.29%
20,COC(CNC(=O)c1ccc2c(c1)ncn2-c1cc(C)cc(C)c1)OC,-22.5%
21,Cc1cccc(NC(=O)N2CCC(n3nnc4cc(C)ccc43)CC2)c1,-62.9%
22,COC(=O)c1c(-c2ccccc2)noc1-c1ccccc1,2.19%

row,SMILES,"hERG current change (%, negative = inhibition) at 10uM"
1,CC(C)CCN1C(=O)c2ccc(C(=O)OCC(=O)N(C)C3CCS(=O)(=O)C3)cc2C1=O (stereo not shown),-8.41%
2,CCN(c1ccccc1)S(=O)(=O)c1ccc(C(=O)N(CCN(C)C)c2nc3c(F)cc(F)cc3s2)cc1.Cl,-54.7%
3,O=S(=O)(Nc1c(F)cccc1F)c1ccc2c(c1)OCCO2,9.82%
4,CCOC(=O)c1c(C)[nH]c(C(=O)OCC(=O)Nc2ccc(Cl)cn2)c1C,6.52%
5,CCOC(=O)c1c(C)n(Cc2ccccc2)c2ccc(O)cc12,4.43%
6,CC1CCC(C(C)C)C(OCC(O)CN2CCN(Cc3ccccc3)CC2)C1.Cl (stereo not shown),-66.5%
7,Cc1ccc2oc(=O)c3cnn(CC(=O)N(CCN(C)C)Cc4ccco4)c3c2c1,-25.7%
8,O=C(CCCC(=O)c1ccc(F)cc1)c1ccc(F)cc1,-25.8%
9,Cc1ccc2c(c1)nnn2C1CCN(C(=O)NCc2ccccc2)CC1,-76.7%
10,CCc1nnc(NC(=O)CSc2nnc(C(C)NC(=O)c3ccccc3F)n2C)s1 (stereo not shown),9.22%
11,CCC(=O)c1cn(Cc2ccccc2)c2ccccc12,-7.05%
12,Cc1ccc(-c2noc(CSc3nnc(-c4ccncc4)n3-c3ccc(F)cc3)n2)cc1,-10.3%
13,Cc1cc[n+](CC(=O)c2ccccc2)c2ccccc12.[Br-],-8.1%
14,Cc1cc(C)cc(N(CC(=O)NCC2CCCO2)C(=O)CCC(=O)Nc2nccs2)c1 (stereo not shown),12.8%
15,N=c1c2c3c(sc2nc2n1CCC2)CCCC3,-28.9%
16,O=C(Cn1ncc2c(=O)oc3ccccc3c21)N1CCN(c2ccccn2)CC1,-41%
17,O=C(OCC(=O)N1CCN(C(=O)c2ccco2)CC1)c1cc(S(=O)(=O)Nc2ccc(Cl)cc2)ccc1O,-64.6%
18,Brc1ccc(CN2CCSCC2)cc1,-65.1%
19,COc1cccc(/C=C/c2ccc3cccc(O)c3n2)c1,14.8%
20,CCn1c(O)c(C=Nc2ccccc2)sc1=O,13.9%
21,CCCCCOc1ccc(/C(C)=N/NC2=NCCN2)cc1,-39.8%
22,Cc1cccc(-c2nnc(SCc3ccc(C#N)cc3)n2Cc2ccco2)c1,-89%

row,SMILES,"hERG current change (%, negative = inhibition) at 10uM"
1,CCOC(=O)C1CCN(C(=O)C2CCCN(c3ncnc4c3nc3n4CCCCC3)C2)CC1 (stereo not shown),-34.1%
2,CCn1c(/C=C/N(C(C)=O)c2ccccc2)[n+](CC)c2ccc(Cl)cc21.[I-],2.3%
3,CN(Cc1ccc(F)cc1)Cc1nc(-c2cnccn2)no1,13.7%
4,CC(=O)Oc1ccc(/C=N/NC(=O)C2CCCN2S(=O)(=O)c2ccc(Cl)cc2)cc1 (stereo not shown),-28.1%
5,O=C(C1CCN(S(=O)(=O)c2cccc3cccnc23)CC1)N1CCn2c1nc1ccccc12,-9.66%
6,O=C(c1cccc(NS(=O)(=O)c2cccc(F)c2)c1)N1CCN(c2ccccc2)CC1,-8.41%
7,Cn1c(CNC(=O)CNC(=O)Cc2ccc(Cl)cc2)cc(=O)n(C)c1=O,18.9%
8,CCCn1ncc(CN2CCC(CO)(Cc3ccc(OC)cc3)CC2)c1C,-41.9%
9,CCCCCC(=O)Nc1ccc(-c2cn3cccnc3n2)cc1,16.4%
10,COc1ccccc1NC(=O)c1cc(Cl)ccc1NC(=O)c1ccco1,-1.81%
11,COc1ccc(-c2oc3ncnc(NCCCN4CCOCC4)c3c2-c2ccc(OC)cc2)cc1,2.49%
12,Cl.N#Cc1ccc(OCC(=O)N2CCN(Cc3ccc4c(c3)OCO4)CC2)cc1,-68.1%
13,COc1ccc(CCNC(=O)COc2ccc(N(C)S(=O)(=O)c3ccc(C)cc3)cc2)cc1,6.95%
14,CSCC[C@H](NC(=O)OCc1ccccc1)C(=O)O,-2.24%
15,Cc1ccc(OCC(=O)c2ccc(Cl)s2)c([N+](=O)[O-])n1,2.66%
16,COCCNc1ccc(S(=O)(=O)N2CCCC2)cn1,13.2%
17,Cc1ccc(CSCCNC(=O)CN(c2cc(C)ccc2C)S(C)(=O)=O)cc1,-23.5%
18,Brc1ccc(-c2noc(-c3ccccn3)n2)o1,2.68%
19,CCCNCc1cc(OC)c(OCC(=O)NCCc2ccccc2)cc1Br,-38.1%
20,O=C(Nc1ccccc1)C12CC3CC(C1)CC(n1cnc([N+](=O)[O-])n1)(C3)C2,-59.6%
21,COc1cc(C)c(NC(=S)Nc2ccc(Cl)c(Cl)c2)cc1OC,5.06%
22,Cc1c(CC(=O)N2CCN(C(=O)C3COc4ccccc4O3)CC2)c(=O)oc2c(C)c(O)ccc12 (stereo not shown),-20%

# From paper PMC4336329 (PLoS ONE, 2015)
